Measurements: PubChem BioAssay (NCI)
The panel holds about 83,000 compounds, 20% with a hit somewhere; the sample as a whole holds those more often.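 The test compound was applied at a single concentration to cells in 96-well plates for 48 hours, and percent growth was recorded.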 Calls of active or inactive are those of the source. How the source made its calls: active means growth percent below 10; inactive means the rest.

Experiments:
Assay in all cases: NCI-60 one-dose screen, 48 h (100 = growth as untreated, 0 = no growth, -100 = all killed)
Details in all cases: 10 µM unless noted
SR leukemia = test system: SR leukemia
RPMI-8226 leukemia = test system: RPMI-8226 leukemia
OVCAR-5 ovarian = test system: OVCAR-5 ovarian
OVCAR-4 ovarian = test system: OVCAR-4 ovarian
SK-OV-3 ovarian = test system: SK-OV-3 ovarian
IGROV1 ovarian = test system: IGROV1 ovarian
OVCAR-3 ovarian = test system: OVCAR-3 ovarian
HS 578T breast = test system: HS 578T breast
NCI/ADR-RES ovarian = test system: NCI/ADR-RES ovarian
OVCAR-8 ovarian = test system: OVCAR-8 ovarian

Measured: growth

Cc1ccc2c(c1)Nc1ccc(C)cc1C2(C)C
inactive: SR leukemia 88.3% | RPMI-8226 leukemia 85.4% | OVCAR-5 ovarian 105% | OVCAR-4 ovarian 92.3% | SK-OV-3 ovarian 82.2% | IGROV1 ovarian 106% | OVCAR-3 ovarian 97.7% | HS 578T breast 113% | NCI/ADR-RES ovarian 105%

COc1cc(NC(C)CCCN2C(=O)c3ccccc3C2=O)c2nc(C)ccc2c1OC (stereo not given)
inactive: SR leukemia 36.7% | RPMI-8226 leukemia 70.1% | OVCAR-8 ovarian 88.2% | OVCAR-4 ovarian 69.4% | SK-OV-3 ovarian 106% | IGROV1 ovarian 129% | HS 578T breast 113% | NCI/ADR-RES ovarian 83.3%

O=C(NOC1OC(CO)C(O)C(O)C1O)Nc1ccccc1 (stereo not given)
inactive: SR leukemia 75.2% | RPMI-8226 leukemia 87.3% | OVCAR-8 ovarian 103% | OVCAR-4 ovarian 105% | SK-OV-3 ovarian 95.7% | IGROV1 ovarian 111% | OVCAR-3 ovarian 105% | HS 578T breast 103% | NCI/ADR-RES ovarian 109%

Cc1ccc(N(CC2=NCCN2)c2cccc(O)c2)cc1
inactive: SR leukemia 95.3% | RPMI-8226 leukemia 94.5% | OVCAR-8 ovarian 95.2% | OVCAR-4 ovarian 103% | SK-OV-3 ovarian 105% | IGROV1 ovarian 90.3% | OVCAR-3 ovarian 112% | HS 578T breast 101% | NCI/ADR-RES ovarian 104%

COc1ccc(OCC(O)CN2CCN(c3ccc(Cl)cc3)CC2)cc1 (stereo not given)
inactive: SR leukemia 112% | RPMI-8226 leukemia 98.9% | OVCAR-8 ovarian 61.6% | OVCAR-4 ovarian 79.8% | SK-OV-3 ovarian 90.7% | OVCAR-3 ovarian 105% | HS 578T breast 123% | NCI/ADR-RES ovarian 185%

O=C(Cn1c2ccccc2c2ccncc21)N/N=C/c1c[nH]c2ccccc12
inactive: SR leukemia 40.6% | OVCAR-5 ovarian 107% | SK-OV-3 ovarian 107% | IGROV1 ovarian 89.2% | OVCAR-3 ovarian 18.3% | HS 578T breast 53.2% | NCI/ADR-RES ovarian 94.6%
active: RPMI-8226 leukemia -27.7% | OVCAR-4 ovarian -60%

O=C(Nc1ccc(-n2ccc3c(NC(=O)c4ccccc4)ncnc32)cc1)Nc1ccc(Cl)c(Cl)c1
active: SR leukemia -6.07% | RPMI-8226 leukemia -1.3% | OVCAR-8 ovarian 0.377% | OVCAR-4 ovarian -74.1% | IGROV1 ovarian -2.23% | OVCAR-3 ovarian -67.1%
inactive: SK-OV-3 ovarian 67.9% | NCI/ADR-RES ovarian 53.2%

O=C(Nc1ccc(-n2ccc3c(NC(=O)c4ccccc4)ncnc32)cc1)c1cccc(C(F)(F)F)c1
active: SR leukemia 2.8%
inactive: RPMI-8226 leukemia 20.1% | OVCAR-8 ovarian 40.9% | OVCAR-4 ovarian 97.1% | SK-OV-3 ovarian 61.2% | IGROV1 ovarian 43.1% | OVCAR-3 ovarian 54.4% | NCI/ADR-RES ovarian 50.7%

CC(C)Cn1cnc2c3ccccc3nc(NCn3nc(-c4cc(Cl)cc(Cl)c4Cl)oc3=S)c21
inactive: SR leukemia 25.5% | RPMI-8226 leukemia 74.8% | OVCAR-8 ovarian 98.4% | OVCAR-4 ovarian 88.2% | SK-OV-3 ovarian 109% | IGROV1 ovarian 51% | HS 578T breast 116% | NCI/ADR-RES ovarian 66.4%

COc1ccccc1NC(=O)COc1ccc(/C=C2/Oc3cc4occc4c(OC)c3C2=O)cc1OC
inactive: SR leukemia 93.5% | RPMI-8226 leukemia 66.7% | OVCAR-5 ovarian 111% | OVCAR-4 ovarian 112% | SK-OV-3 ovarian 110% | IGROV1 ovarian 122% | OVCAR-3 ovarian 105% | HS 578T breast 112% | NCI/ADR-RES ovarian 90.8%

O=C1c2ccccc2OC=C(c2ccccc2)N1CCCCN1CCCCC1
inactive: SR leukemia 65.2% | RPMI-8226 leukemia 23.6% | OVCAR-5 ovarian 101% | OVCAR-4 ovarian 58.7% | SK-OV-3 ovarian 13.2% | IGROV1 ovarian 73.7% | OVCAR-3 ovarian 63.6% | HS 578T breast 75.1% | NCI/ADR-RES ovarian 88.8%

COc1ccccc1S(=O)(=O)Nc1ccc2c3c(cc(-c4cnn(C5CC5)c4)nc13)C(=O)N2C
inactive: SR leukemia 51.3% | RPMI-8226 leukemia 10% | OVCAR-5 ovarian 72.6% | OVCAR-4 ovarian 62.2% | SK-OV-3 ovarian 55.8% | IGROV1 ovarian 59.2% | OVCAR-3 ovarian 69.8% | HS 578T breast 55.9% | NCI/ADR-RES ovarian 59%

CCOC(=O)c1noc2c1CCc1cn(Cc3cc(OC)cc(OC)c3)cc1-2
inactive: SR leukemia 91.1% | RPMI-8226 leukemia 99.9% | OVCAR-5 ovarian 108% | OVCAR-4 ovarian 113% | SK-OV-3 ovarian 101% | IGROV1 ovarian 110% | OVCAR-3 ovarian 103% | HS 578T breast 99.7% | NCI/ADR-RES ovarian 97.9%

COc1ccc(/C(=C/c2cc(OC)c(OC)c(OC)c2)[N+](=O)[O-])cc1
inactive: OVCAR-8 ovarian 13.4% | OVCAR-4 ovarian 37.3% | SK-OV-3 ovarian 91% | HS 578T breast 97.9% | NCI/ADR-RES ovarian 33.8%
active: SR leukemia -11.2% | RPMI-8226 leukemia -18.6% | IGROV1 ovarian -4.79% | OVCAR-3 ovarian -54.3%

O=[N+]([O-])c1ccccc1NC1c2ccccc2Oc2ccccc21
active: SR leukemia 2.25% | OVCAR-3 ovarian 3.28%
inactive: RPMI-8226 leukemia 69.5% | OVCAR-8 ovarian 72.9% | OVCAR-4 ovarian 98.7% | SK-OV-3 ovarian 76.9% | IGROV1 ovarian 49.3% | NCI/ADR-RES ovarian 31.4%

COc1ccccc1P(c1ccccc1OC)c1ccccc1OC
inactive: SR leukemia 107% | RPMI-8226 leukemia 113% | OVCAR-8 ovarian 66% | OVCAR-4 ovarian 100% | SK-OV-3 ovarian 91.2% | OVCAR-3 ovarian 108% | HS 578T breast 133% | NCI/ADR-RES ovarian 172%

Nc1nccc(=S)[nH]1
inactive: SR leukemia 87.1% | RPMI-8226 leukemia 96.6% | OVCAR-5 ovarian 111% | OVCAR-4 ovarian 114% | SK-OV-3 ovarian 102% | IGROV1 ovarian 107% | OVCAR-3 ovarian 109% | HS 578T breast 103% | NCI/ADR-RES ovarian 107%

O=C(Nc1ccc(-n2cc(-c3ccncc3)c(-c3ccc(O)c(Cl)c3)n2)cc1)c1cc(Cl)cc(Cl)c1
active: RPMI-8226 leukemia -19.5%
inactive: SR leukemia 14.8% | OVCAR-8 ovarian 30.3% | OVCAR-4 ovarian 78.1% | SK-OV-3 ovarian 70.2% | IGROV1 ovarian 43.2% | OVCAR-3 ovarian 27% | NCI/ADR-RES ovarian 28.7%

COc1cc(CN(c2ccc(Cl)cc2)C2OC(=O)c3ccccc32)cc(OC)c1OC (stereo not given)
inactive: SR leukemia 32.1% | RPMI-8226 leukemia 70.9% | OVCAR-8 ovarian 74.8% | OVCAR-4 ovarian 74.7% | SK-OV-3 ovarian 62.7% | IGROV1 ovarian 63.9% | HS 578T breast 59.6% | NCI/ADR-RES ovarian 55.9%

CC(=O)Nc1ccc(OC(=O)c2ccccc2O)cc1
inactive: SR leukemia 96.9% | RPMI-8226 leukemia 101% | OVCAR-8 ovarian 110% | OVCAR-4 ovarian 105% | SK-OV-3 ovarian 105% | IGROV1 ovarian 115% | HS 578T breast 99.4% | NCI/ADR-RES ovarian 102%

O=C(Nc1ccc(-n2ccc3c(NC(=O)c4ccccc4)ncnc32)cc1)Nc1ccc(Cl)c(C(F)(F)F)c1
inactive: SK-OV-3 ovarian 79.2% | NCI/ADR-RES ovarian 16%
active: SR leukemia 6.03% | RPMI-8226 leukemia -38% | OVCAR-8 ovarian -25.3% | OVCAR-4 ovarian -42.8% | IGROV1 ovarian -3.16% | OVCAR-3 ovarian -86.6%

Nc1ccc(S(=O)(=O)Nc2cc(I)cc(I)c2)cc1
inactive: SR leukemia 15.8% | RPMI-8226 leukemia 97.5% | OVCAR-8 ovarian 107% | OVCAR-4 ovarian 99% | SK-OV-3 ovarian 117% | IGROV1 ovarian 104% | HS 578T breast 117% | NCI/ADR-RES ovarian 97.5%

CCOC(=O)n1cnc2c(Cl)ncnc21
inactive: SR leukemia 110% | RPMI-8226 leukemia 116% | OVCAR-8 ovarian 65% | OVCAR-4 ovarian 107% | SK-OV-3 ovarian 94.2% | OVCAR-3 ovarian 112% | HS 578T breast 138% | NCI/ADR-RES ovarian 246%

COc1ccc(OC)c(NCC(=O)n2nc(/C=C\c3ccc(O)c(OC)c3)cc2/C=C\c2ccc(O)c(OC)c2)c1
inactive: OVCAR-4 ovarian 39.2% | IGROV1 ovarian 11.6% | OVCAR-3 ovarian 12% | HS 578T breast 22.2% | NCI/ADR-RES ovarian 20.4%
active: SR leukemia 0.623% | RPMI-8226 leukemia -8.66% | OVCAR-8 ovarian 7.25% | SK-OV-3 ovarian -3.5%

Oc1ccccc1/C=N/c1ccccn1
inactive: SR leukemia 104% | RPMI-8226 leukemia 78% | OVCAR-8 ovarian 95% | OVCAR-4 ovarian 106% | SK-OV-3 ovarian 99.6% | OVCAR-3 ovarian 111% | HS 578T breast 143%
active: NCI/ADR-RES ovarian -97.1%

COc1cc2ncn3c(=O)c4c5c(sc4nc3c2cc1OC)CCCCC5
inactive: SR leukemia 97.9% | RPMI-8226 leukemia 103% | OVCAR-8 ovarian 102% | OVCAR-4 ovarian 101% | SK-OV-3 ovarian 99.6% | IGROV1 ovarian 79.3% | OVCAR-3 ovarian 98.4% | HS 578T breast 99.7% | NCI/ADR-RES ovarian 92.4%

N#Cc1c(N)nc2c(c1N)C(c1ccc(Cl)cc1)C1=C(CCCC1=O)N2c1sc2c(c1C#N)CCCC2 (stereo not given)
inactive: SR leukemia 41.8% | RPMI-8226 leukemia 75.5% | OVCAR-8 ovarian 84.4% | OVCAR-4 ovarian 89.9% | SK-OV-3 ovarian 89.1% | IGROV1 ovarian 89.6% | HS 578T breast 86.7% | NCI/ADR-RES ovarian 81.1%

O=C(Nc1ccc(-n2cc(-c3ccncc3)c(-c3ccc(O)c(Cl)c3)n2)cc1)c1ccc(Cl)c(Cl)c1
inactive: SR leukemia 18.6% | OVCAR-8 ovarian 25.7% | OVCAR-4 ovarian 78.9% | SK-OV-3 ovarian 66.6% | IGROV1 ovarian 61.5% | OVCAR-3 ovarian 25.7% | NCI/ADR-RES ovarian 24.9%
active: RPMI-8226 leukemia -27.7%

COc1ccc2c(c1)/C(=C/c1c(-c3cc(OC)c(OC)c(OC)c3Br)nc3sccn13)C(=O)N2
inactive: SR leukemia 95.1% | RPMI-8226 leukemia 85.9% | OVCAR-8 ovarian 99.6% | OVCAR-4 ovarian 100% | SK-OV-3 ovarian 96.6% | IGROV1 ovarian 45.7% | NCI/ADR-RES ovarian 92.2%

CCCCNc1cc(C(=O)O)cc(S(N)(=O)=O)c1Oc1ccccc1
inactive: SR leukemia 104% | RPMI-8226 leukemia 112% | OVCAR-8 ovarian 107% | OVCAR-4 ovarian 105% | SK-OV-3 ovarian 108% | IGROV1 ovarian 109% | OVCAR-3 ovarian 115% | NCI/ADR-RES ovarian 99.1%

O=c1c2ccccc2sc2c(NCCN3CCOCC3)nc3ccccc3c12
active: SR leukemia 3.91%
inactive: RPMI-8226 leukemia 40.3% | OVCAR-8 ovarian 58.8% | OVCAR-4 ovarian 65.6% | SK-OV-3 ovarian 50.8% | IGROV1 ovarian 66.2% | OVCAR-3 ovarian 79.2% | HS 578T breast 52.7% | NCI/ADR-RES ovarian 63.5%
